Where “and” joins values, the source holds several entries; their conditions need not be identical. Equal entries are not always repeated. Inconclusive results are not listed. Where a call stands in place of a potency, no number is given. A structure can be active in one record and inactive in another. Calls of active or inactive are those of the source. Calls follow the shape of the dose curve; as a rule, active = well fitted inhibition curve with a large enough effect in the signal ratio in the repeat runs; inconclusive = weak or mixed curves, or effect the other way; inactive = flat fitted curve, though single readings scatter; the % refers to the signal ratio.
Potency is read from the fitted curve at half-maximal effect.

The assay in a line: qHTS assay for small molecule disruptors of the mitochondrial membrane potential (AID 720635). The following applies: HepG2 mitochondrial membrane potential, Mito-MPS dye ratio; series mostly up to 83.2 µM. An excerpt: U.S. Tox21 Program National Center for Advancing Translational Sciences [NCATS] NIH Chemical Genomics Center [NCGC] U.S. Environmental Protection Agency [EPA] National Institutes of Environmental Health Sciences [NIEHS] National Toxicology Program [NTP] U.S. Food and Drug Administration [FDA] Tox21 Assay Overview: Mitochondrial membrane potential (MMP), one of the parameters for mitochondrial function, is generated by mitochondrial electron transport chain that creates an electrochemical gradient by a series of redox reactions. This gradient drives the synthesis of ATP, a crucial molecule for various cellular processes. Measuring MMP in living cells is commonly used to assess the effect of chemicals on mitochondrial function. […] The dye accumulates in the mitochondria of healthy cells as aggregates, with red fluorescence. The mitochondrial potential collapses and the dye can no longer accumulate in the mitochondria and remains in the cytoplasm in monomers, with green fluorescence.
Tox21 Assay Protocol Summary: 2,000 HepG2 cells in 5 uL/well were dispensed into black, clear-bottom 1536-well plates using a Multidrop Combi (Thermo Scientific) dispenser. The assay plates were incubated overnight at 37C to allow cells to attach to the wells, followed by the transfer of 23 nL compound or DMSO vehicle by a pin tool (Kalypsys). The plates were incubated for 1 hr at 37C and 5% CO2, followed by the addition of 5 uL of 2X Mito-MPS dye (BD Biosciences) into each well using Flying Reagent Dispenser (Aurora Discovery) and then following 30 min incubation at 37C. Fluorescence intensity (490nm excitation and 535nm emission for monomers; and 540nm excitation and 590nm emissions for aggregates) was measured using an Envision plate reader.
Consider `CCCn1cc[n+](C)c1`, for which the Potency entry was “inactive”.
Next, `Nc1ccc(-c2ccc(N)c(Cl)c2)cc1Cl`: 5.48 µM (active) and 16.1 µM (active) and 8.63 µM (active); `CCCCCCn1cc[n+](C)c1`: 11 µM (active) and 24.5 µM (active) and 22.2 µM (active).
The same measure for `CC(Cl)(Cl)C(=O)O`: “inactive”; for `CCCCCCCCCCCC(=O)O`: “inactive”.
The same measure for `CN(C)[C@@H]1C(=O)C(C(N)=O)=C(O)[C@@]2(O)C(=O)C3=C(O)c4c(O)cccc4[C@@](C)(O)[C@H]3[C@H](O)[C@@H]12`: “inactive and 34.4 µM (active)”; for `CNC`: “inactive”; for `CCC[N+]1(C)CCCCC1`: “inactive”.
Consider `COc1ccccc1N`, for which the Potency result was “inactive”.
Next, `CC[N+](CC)(CC)CC`: “inactive”; `N#CS`: “inactive”.
For `CCCCn1cc[n+](C)c1C`, the Potency entry is “inactive”.
Next, `CC(=O)[O][Hg][c]1ccccc1`: 4.73 µM (active) and 1.08 µM (active) and 1.93 µM (active); `C1CCC(NC2CCCCC2)CC1`: “inactive”.
As to `CCCC[n+]1ccccc1C`, the Potency result is “inactive”.
Next, `CCCCn1cc[n+](C)c1`: “inactive”.
`CCCCCCCCCCCCCCCCn1cc[n+](C)c1`: the Potency was 17.6 µM (active) and inactive and 17.4 µM (active).
The same measure for `O=[N+]([O-])c1ccccc1O`: “inactive”; for `O=P1(N(CCCl)CCCl)NCCCO1` (stereo not given): “inactive”; for `OCCOc1ccccc1`: “inactive”.
The same measure for `C[C@]12CCC(=O)C=C1CC[C@@H]1[C@@H]2CC[C@]2(C)C(=O)CC[C@@H]12`: “inactive”; for `O=C(O)C(Cl)Cl`: “inactive”.
`C[N+](C)(C)Cc1ccccc1`: the Potency entry was “inactive”.
The same measure for `O=C(O)c1nc(Cl)ccc1Cl`: “inactive”; for `CCCCCC[n+]1ccccc1`: 61.7 µM (active) and inactive.
As to `CCCC[n+]1ccccc1`, the Potency entry is “inactive”.
As to `CCn1cc[n+](C)c1C`, the Potency result is “inactive”.
Next, `CC[n+]1ccccc1`: “inactive”; `CCCCCCCCCCCCOS(=O)(=O)O`: “inactive”; `Oc1ccccc1-c1ccccc1`: 21.7 µM (active) [middle of 4 runs].
The same measure for `CCCCCCCCCCCCCC[P+](CCCCCC)(CCCCCC)CCCCCC`: 434 nM (active) and 616 nM (active) and 273 nM (active); for `COP(=O)(OC)C(O)C(Cl)(Cl)Cl` (stereo not given): “inactive”; for `Cc1cc(Cl)ccc1N`: “inactive”.
As to `Nc1ccc(Cl)cc1`, the Potency entry was “inactive”.
In the case of `Nc1ccccc1`, the Potency result is “inactive”.
Regarding `CC[N+]1(C)CCCC1`, the Potency result is “inactive”.
Next, `O=C(O)CC(O)(CC(=O)O)C(=O)O`: “inactive”.
Take `O=C(O)C(Cl)(Cl)Cl`: the Potency result is “inactive”.
`CCCC[N+]1(C)CCCCC1`: the Potency result is “inactive”.
As for `O=C(O)COc1ccc(Cl)cc1Cl`, the Potency entry was “inactive”.

The values are drawn from PubChem BioAssay (Tox21).
